# Records with an inconclusive call do not appear. Entries that show only a call come without a potency. The source made the active and inactive calls. Calls follow the shape of the dose curve; as a rule, active = well fitted activation curve with a large enough effect; inconclusive = small, poorly fitted or top-dose-only effect; inactive = no such curve, though single readings can be large or run the other way.
# Biological target: Arylsulfatase A (Homo sapiens) (UniProt P15289)
# Test: qHTS screen for enhancers of Arylsulfatase A (ASA1): LOPAC Validation Assay (AID 720538)
# Conditions: ASA enzyme activity, LOPAC qHTS enhancer assay; series mostly up to 57.5 µM
# Summary of the method: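 Enhancer assay in patient-derived MLD fibroblasts carrying ASA-I179S: 48 h compound exposure at 37 C, then 14 h room-temperature pNCS turnover (0.5 mM final) in lysis buffer. Read by fluorescence at 525/598 nm after NaOH stop.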
# Sequence of Arylsulfatase A (Homo sapiens) (P15289 whole entry, looked up): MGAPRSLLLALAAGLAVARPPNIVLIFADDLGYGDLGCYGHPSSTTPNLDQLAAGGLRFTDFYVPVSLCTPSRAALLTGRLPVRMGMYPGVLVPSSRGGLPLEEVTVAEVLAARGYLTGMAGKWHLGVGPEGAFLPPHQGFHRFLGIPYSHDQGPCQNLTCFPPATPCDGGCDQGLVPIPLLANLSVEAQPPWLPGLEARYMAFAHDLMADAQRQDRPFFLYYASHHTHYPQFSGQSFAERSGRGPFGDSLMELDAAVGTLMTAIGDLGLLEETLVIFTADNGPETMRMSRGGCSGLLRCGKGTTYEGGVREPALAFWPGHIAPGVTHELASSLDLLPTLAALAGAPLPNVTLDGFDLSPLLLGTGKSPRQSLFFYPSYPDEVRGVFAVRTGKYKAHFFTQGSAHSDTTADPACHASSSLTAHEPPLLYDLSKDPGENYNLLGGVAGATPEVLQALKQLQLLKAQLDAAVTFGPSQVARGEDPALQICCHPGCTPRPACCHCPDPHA
row,Structure (SMILES),Potency
1,CCc1cccc2c3c([nH]c12)C(CC)(CC(=O)O)OCC3 (configuration not stated),inactive
2,NC12CC3CC(CC(C3)C1)C2,inactive
3,CN1CCC(=C2c3ccccc3C=Cc3ccccc32)CC1,inactive
4,CN1C(C(=O)Nc2ccccn2)=C(O)c2ccccc2S1(=O)=O,inactive
5,Cc1cc(C(C)(C)C)cc(C)c1CC1=NCCN1,inactive
6,CCN1CCCC1CNC(=O)c1cc(S(=O)(=O)CC)c(N)cc1OC (configuration not stated),inactive
7,CN(C)CCC=C1c2ccccc2C=Cc2ccccc21,inactive
8,CC12CC3CC(C)(C1)CC(N)(C3)C2,inactive
9,O=C1N(c2ccccc2)c2ccccc2C1(Cc1ccncc1)Cc1ccncc1,inactive
10,CN(Cc1cnc2nc(N)nc(N)c2n1)c1ccc(C(=O)N[C@@H](CCC(=O)O)C(=O)O)cc1,inactive
11,Clc1ccccc1C(c1ccccc1)(c1ccccc1)n1ccnc1,inactive
12,COC(=O)Nc1nc2ccc(C(=O)c3cccs3)cc2[nH]1,inactive
13,CC1COc2c(N3CCN(C)CC3)c(F)cc3c(=O)c(C(=O)O)cn1c23 (configuration not stated),inactive
14,CCCNCC(O)COc1ccccc1C(=O)CCc1ccccc1 (configuration not stated),inactive
15,CN1CCN(CCCN2c3ccccc3Sc3ccc(Cl)cc32)CC1,inactive
16,CN1CCN(C2=Nc3cc(Cl)ccc3Nc3ccccc32)CC1,inactive
17,Fc1ccc([C@@H]2CCNC[C@H]2COc2ccc3c(c2)OCO3)cc1,inactive
18,COc1cc2nc(N3CCN(C(=O)c4ccco4)CC3)nc(N)c2cc1OC,inactive
19,CNCCCC12CCC(c3ccccc31)c1ccccc12,inactive
20,C[C@H]1c2cccc(O)c2C(O)=C2C(=O)[C@]3(O)C(O)=C(C(N)=O)C(=O)[C@@H](N(C)C)[C@@H]3[C@@H](O)[C@@H]21,inactive
21,NC(=O)NO,inactive
22,COc1cc2nc(N(C)CCCNC(=O)C3CCCO3)nc(N)c2cc1OC (configuration not stated),inactive
23,CN(C)CCCN1c2ccccc2CCc2ccc(Cl)cc21,inactive
24,NC(=O)OCC(COC(N)=O)c1ccccc1,inactive
25,NC(CO)C(=O)NNCc1ccc(O)c(O)c1O (configuration not stated),inactive
26,OCCN(CCO)c1nc(N2CCCCC2)c2nc(N(CCO)CCO)nc(N3CCCCC3)c2n1,inactive
27,Nc1nnc(-c2cccc(Cl)c2Cl)c(N)n1,inactive

# Source: PubChem BioAssay (NCATS)
